Assay [1] can be described thus: BSK_3C_Proliferation: Cell Proliferation Assessment in the BioMAP Diversity Plus: 3C Assay (AID 2283006; active = hit-call score of the fitted dose curve at least 0.9, where 1 is the maximum; inactive = score below 0.9;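 as to AC50: potency may reflect either rise or fall in cell number versus DMSO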). The conditions noted are these: primary human endothelial cells (HUVEC). The gist of the method:
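Proliferation as total protein: sulforhodamine B (0.1%) stain of TCA-fixed subconfluent human umbilical vein endothelial cells, absorbance 560 nm, 48 h after dosing. Activity fitted in both directions against DMSO baseline.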

The target of assay [2] is Nuclear receptor subfamily 1 group I member 2 (Homo sapiens) (UniProt O75469). The assay is described as follows: ATG_PXR_TRANS: Attagene TRANS-FACTORIAL HepG2 Assay for human Pregnane X Receptor (PXR) (AID 2283008). The gist of the method:
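HepG2 transfected (FuGene 6) with GAL4-UAS reporter units + PXR-Gal4 chimera; dosed 24 h. Total RNA → oligo(dT) RT → PCR → 6-FAM primer extension → HpaI cut → CE. Gain-of-signal vs DMSO.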

Assay [3] deals with human Retinoic Acid Receptor gamma (RARg), RARG (gene 5916) (UniProt P13631). Nature of the assay: ATG_RARg_TRANS: Attagene TRANS-FACTORIAL HepG2 Assay for human Retinoic Acid Receptor gamma (RARg) (AID 2283009). In short, it runs like this:
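Transactivation of exogenous RARg-Gal4 fusion measured as reporter transcript induction after 24 h in transfected HepG2 cells. RNA reverse-transcribed, amplified, fluorescently labeled and resolved by capillary electrophoresis; increase relative to DMSO.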

For assay [4], the target named is Retinoic acid receptor RXR-alpha (Homo sapiens) (UniProt P19793). The assay is described as follows: ATG_RXRa_TRANS: Attagene TRANS-FACTORIAL HepG2 Assay for human Retinoid X Receptor alpha (RXRa) (AID 2283012). In short, it runs like this:
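TRANS format reporting activity of exogenous RXRa-Gal4 chimera in transiently transfected HepG2, 24 h exposure. Reporter transcripts quantified by RT-PCR with capillary electrophoresis, with gain of signal scored relative to DMSO.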

Assay [5] has as its target human Retinoid X Receptor beta (RXRb), RXRB (gene 6257) (UniProt P28702). Nature of the assay: ATG_RXRb_TRANS: Attagene TRANS-FACTORIAL HepG2 Assay for human Retinoid X Receptor beta (RXRb) (AID 2283013). The gist of the method: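 Readout is reporter transcript induction after 24 h dosing. It is measured by RT-PCR of total RNA followed by fluorescent capillary electrophoresis. HepG2 liver cells carry transfected multiple reporter units driven by an exogenous RXRb-Gal4 fusion; activity is relative to DMSO.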

Read-out in assay [6]: E-selectin (Homo sapiens) (UniProt P16581)
Nature of the assay: BSK_3C_Eselectin: BioMAP Diversity Plus: 3C Assay for Eselectin Biomarker Activity (AID 2283015; active = hit-call score of the fitted dose curve at least 0.9, where 1 is the maximum; inactive = score below 0.9;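 as to outcome: cell surface E-selectin protein quantified by ELISA 24 h after dosing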). The settings on record: primary human endothelial cells (HUVEC); actives raise or lower the signal. In short, it runs like this: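 Endpoint derived by bidirectional fitting against DMSO vehicle; signal is ELISA-detected E-selectin from primary HUVEC at 24 h post-dosing, with parallel SRB staining (0.1% SRB, 560 nm) flagging cytotoxicity.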

Read-out in assay [7]: Interleukin-1 alpha (IL1a), IL1A (gene 3552)
Nature of the assay: BSK_BE3C_IL1a: BioMAP Diversity Plus: BE3C Assay for Interleukin-1 alpha (IL1a) Biomarker Activity (AID 2283016; active = hit-call score of the fitted dose curve at least 0.9, where 1 is the maximum; inactive = score below 0.9). The settings on record: primary human bronchial epithelial cells; actives raise or lower the signal. The gist of the method: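 IL-1a measured by ELISA after 24 h treatment of human primary bronchial epithelial cells, with gain or loss of signal fitted versus DMSO. Parallel cultures stained with SRB gauge overt cytotoxicity.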

Read-out in assay [8]: Monocyte Chemoattractant Protein-1 (MCP1), CCL2 (gene 6347)
Nature of the assay: BSK_3C_MCP1: BioMAP Diversity Plus: 3C Assay for Monocyte Chemoattractant Protein-1 (MCP1) Biomarker Activity (AID 2283017; active = hit-call score of the fitted dose curve at least 0.9, where 1 is the maximum; inactive = score below 0.9). The settings on record: primary human endothelial cells (HUVEC); actives raise or lower the signal. The gist of the method: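 Using human vascular primary endothelium, researchers measured MCP-1 by ELISA 24 h after treatment, with DMSO serving as negative control for bidirectional fitting.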

Read-out in assay [9]: Monocyte Chemoattractant Protein-1 (MCP1), CCL2 (gene 6347)
Nature of the assay: BSK_4H_MCP1: BioMAP Diversity Plus: 4H Assay for Monocyte Chemoattractant Protein-1 (MCP1) Biomarker Activity (AID 2283018; active = hit-call score of the fitted dose curve at least 0.9, where 1 is the maximum; inactive = score below 0.9). The settings on record: primary human endothelial cells (HUVEC); actives raise or lower the signal. In short, it runs like this:
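ELISA of MCP-1 (CCL2) 24 h after chemical dosing of HUVEC in the BioMAP 4H system. Gain or loss versus DMSO fitted; parallel SRB staining (560 nm) tracked overt cytotoxicity.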

Read-out in assay [10]: Human Leukocyte Antigen - DR isotype (HLADR), HLA-DRA (gene 3122)
Nature of the assay: BSK_3C_HLADR: BioMAP Diversity Plus: 3C Assay for Human Leukocyte Antigen - DR isotype (HLADR) Biomarker Activity (AID 2283019; active = hit-call score of the fitted dose curve at least 0.9, where 1 is the maximum; inactive = score below 0.9;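 as to outcome: ELISA of cell-surface HLA-DR on HUVEC 24 h after dosing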). The settings on record: primary human endothelial cells (HUVEC); actives raise or lower the signal. The gist of the method:
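Compound added to primary HUVEC cultures, 24 h incubation, then HLA-DR determined by ELISA; endpoint derived by bidirectional fitting relative to DMSO negative control.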

Read-out in assay [11]: Monokine induced gamma interferon (MIG), CXCL9 (gene 4283)
The assay is described as follows: BSK_3C_MIG: BioMAP Diversity Plus: 3C Assay for Monokine induced gamma interferon (MIG) Biomarker Activity (AID 2283021; active = hit-call score of the fitted dose curve at least 0.9, where 1 is the maximum; inactive = score below 0.9). The settings on record: primary human endothelial cells (HUVEC); actives raise or lower the signal. In short, it runs like this: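 ELISA measurement of MIG in human umbilical vein endothelial cells 24 h after treatment. Cytotoxicity tracked by SRB staining in parallel cultures; gain or loss of signal fitted relative to DMSO.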

Assay [12] in a line: BSK_3C_SRB: Viability Assessment in the BioMAP Diversity Plus: 3C Assay (AID 2283023; active = hit-call score of the fitted dose curve at least 0.9, where 1 is the maximum; inactive = score below 0.9;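 also: cells read 24 h after compound dosing; fitted both ways against DMSO so a hit may be signal rise or drop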). The conditions noted are these: primary human endothelial cells (HUVEC). The gist of the method: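 Overt cytotoxicity is gauged in parallel confluent HUVEC cultures by SRB total-protein staining at the time of biomarker measurement, 24 h after dosing. Gain or loss of signal is fitted versus DMSO.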

In assay [13] the target is human RAR-related Orphan Receptor gamma (RORg), RORC (gene 6097) (UniProt P51449). The assay is described as follows: ATG_RORg_TRANS: Attagene TRANS-FACTORIAL HepG2 Assay for human RAR-related Orphan Receptor gamma (RORg) (AID 2283011). The gist of the method:
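Chimeric RORg-Gal4 transactivation in transfected HepG2; 24 h exposure; RT-PCR/capillary electrophoresis readout of reporter mRNA, DMSO baseline.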

Assay [14] addresses human Thyroid Receptor alpha (THRa1), THRA (gene 7067) (UniProt P10827). The assay is described as follows: ATG_THRa1_TRANS: Attagene TRANS-FACTORIAL HepG2 Assay for human Thyroid Receptor alpha (THRa1) (AID 2283014). In short, it runs like this:
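Measured here is mRNA from a GAL4-UAS reporter in transfected HepG2 cells carrying a Gal4-fused receptor, 24 h post-dose. DMSO served as negative control and baseline.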

Read-out in assay [15]: Interleukin-8 (IL8), CXCL8 (gene 3576)
Nature of the assay: BSK_3C_IL8: BioMAP Diversity Plus: 3C Assay for Interleukin-8 (IL8) Biomarker Activity (AID 2283020; active = hit-call score of the fitted dose curve at least 0.9, where 1 is the maximum; inactive = score below 0.9). The settings on record: primary human endothelial cells (HUVEC); actives raise or lower the signal. The gist of the method:
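IL-8 was measured by ELISA in HUVEC cultures 24 h after chemical dosing, with gain or loss of signal fitted relative to DMSO. Parallel SRB total-protein staining tracked overt cytotoxicity.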

The target of assay [16] is Peroxisome proliferator-activated receptor gamma (Homo sapiens) (UniProt P37231). Nature of the assay: ATG_PPARg_TRANS: Attagene TRANS-FACTORIAL HepG2 Assay for human Peroxisome Proliferator-activated Receptor-gamma (PPARg) (AID 2283007). In short, it runs like this: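 HepG2 cells are transiently transfected with GAL4-UAS reporter units driven by chimeric NR-Gal4 fusions and dosed for 24 h. Reporter mRNA is quantified by RT-PCR, 6-FAM labelling, HpaI digestion and capillary electrophoresis. Induction is scored against DMSO.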
Peroxisome proliferator-activated receptor gamma (Homo sapiens), sequence (P37231 whole entry, looked up, the tested form may be a part): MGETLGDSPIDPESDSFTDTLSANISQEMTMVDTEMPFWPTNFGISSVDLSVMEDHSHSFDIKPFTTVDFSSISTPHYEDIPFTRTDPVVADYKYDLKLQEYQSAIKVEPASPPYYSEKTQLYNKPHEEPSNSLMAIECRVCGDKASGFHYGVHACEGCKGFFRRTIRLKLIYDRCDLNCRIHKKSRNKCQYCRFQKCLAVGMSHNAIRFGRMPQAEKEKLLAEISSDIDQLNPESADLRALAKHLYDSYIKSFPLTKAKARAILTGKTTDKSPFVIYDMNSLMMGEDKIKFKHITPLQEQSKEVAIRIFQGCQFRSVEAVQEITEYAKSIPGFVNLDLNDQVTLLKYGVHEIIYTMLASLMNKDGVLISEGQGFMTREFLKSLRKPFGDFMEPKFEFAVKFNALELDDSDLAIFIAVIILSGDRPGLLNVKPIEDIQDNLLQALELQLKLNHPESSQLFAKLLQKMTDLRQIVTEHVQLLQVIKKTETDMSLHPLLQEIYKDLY

Assay [17] has as its target human Vitamin D Receptor (VDR), VDR (gene 7421) (UniProt P11473). Nature of the assay: ATG_VDR_TRANS: Attagene TRANS-FACTORIAL HepG2 Assay for human Vitamin D Receptor (VDR) (AID 2283022). In short, it runs like this: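 Multiplexed TRANS reporter in HepG2; 24 h treatment; reporter mRNA by RT-PCR plus capillary electrophoresis; upregulation scored relative to DMSO.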

The target of assay [18] is human RAR-related Orphan Receptor beta (RORb), RORB (gene 6096) (UniProt Q92753). Nature of the assay: ATG_RORb_TRANS: Attagene TRANS-FACTORIAL HepG2 Assay for human RAR-related Orphan Receptor beta (RORb) (AID 2283010). The gist of the method: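 Read-out is reporter mRNA induction, quantified by RT-PCR with fluorescent capillary electrophoresis, 24 h post-dose in transiently transfected HepG2 expressing exogenous NR-Gal4 chimera. Activity fitted upward versus DMSO.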
human RAR-related Orphan Receptor beta (RORb), RORB (gene 6096), sequence (Q92753 whole entry, looked up, the tested form may be a part): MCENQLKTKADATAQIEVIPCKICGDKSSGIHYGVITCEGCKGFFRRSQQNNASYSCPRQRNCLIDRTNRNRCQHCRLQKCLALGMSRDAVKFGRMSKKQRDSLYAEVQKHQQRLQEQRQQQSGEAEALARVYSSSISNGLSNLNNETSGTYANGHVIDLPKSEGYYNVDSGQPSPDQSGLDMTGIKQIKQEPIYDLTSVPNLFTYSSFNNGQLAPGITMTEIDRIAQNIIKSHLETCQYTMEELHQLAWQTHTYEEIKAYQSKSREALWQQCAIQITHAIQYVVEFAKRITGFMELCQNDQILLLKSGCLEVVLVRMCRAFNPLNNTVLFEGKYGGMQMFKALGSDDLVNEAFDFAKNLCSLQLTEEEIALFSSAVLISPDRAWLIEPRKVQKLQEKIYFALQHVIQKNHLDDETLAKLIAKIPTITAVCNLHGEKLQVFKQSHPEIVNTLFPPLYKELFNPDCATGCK

The structures appear in SMILES notation. Results filed as inconclusive are left out. Calls of active or inactive are those of the source. The calls were made as follows, unless noted: active = hit-call score of the fitted dose curve at least 0.9, where 1 is the maximum; inconclusive = response in the unintended direction; inactive = score below 0.9.

human Retinoic Acid Receptor gamma (RARg), RARG (gene 5916), sequence (P13631 whole entry, looked up, the tested form may be a part): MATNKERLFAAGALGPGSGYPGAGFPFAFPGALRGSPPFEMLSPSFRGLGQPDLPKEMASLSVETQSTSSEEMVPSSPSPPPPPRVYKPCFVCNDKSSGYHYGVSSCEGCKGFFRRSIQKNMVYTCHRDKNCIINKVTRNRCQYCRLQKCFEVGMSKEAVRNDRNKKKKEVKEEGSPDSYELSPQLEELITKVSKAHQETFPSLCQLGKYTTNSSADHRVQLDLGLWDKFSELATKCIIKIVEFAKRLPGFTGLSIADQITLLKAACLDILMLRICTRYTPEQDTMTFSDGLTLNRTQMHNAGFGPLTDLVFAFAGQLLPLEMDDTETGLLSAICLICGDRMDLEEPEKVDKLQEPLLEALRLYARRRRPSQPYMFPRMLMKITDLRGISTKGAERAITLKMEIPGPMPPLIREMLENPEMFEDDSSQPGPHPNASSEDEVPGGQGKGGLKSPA
E-selectin (Homo sapiens), sequence (P16581 whole entry, looked up): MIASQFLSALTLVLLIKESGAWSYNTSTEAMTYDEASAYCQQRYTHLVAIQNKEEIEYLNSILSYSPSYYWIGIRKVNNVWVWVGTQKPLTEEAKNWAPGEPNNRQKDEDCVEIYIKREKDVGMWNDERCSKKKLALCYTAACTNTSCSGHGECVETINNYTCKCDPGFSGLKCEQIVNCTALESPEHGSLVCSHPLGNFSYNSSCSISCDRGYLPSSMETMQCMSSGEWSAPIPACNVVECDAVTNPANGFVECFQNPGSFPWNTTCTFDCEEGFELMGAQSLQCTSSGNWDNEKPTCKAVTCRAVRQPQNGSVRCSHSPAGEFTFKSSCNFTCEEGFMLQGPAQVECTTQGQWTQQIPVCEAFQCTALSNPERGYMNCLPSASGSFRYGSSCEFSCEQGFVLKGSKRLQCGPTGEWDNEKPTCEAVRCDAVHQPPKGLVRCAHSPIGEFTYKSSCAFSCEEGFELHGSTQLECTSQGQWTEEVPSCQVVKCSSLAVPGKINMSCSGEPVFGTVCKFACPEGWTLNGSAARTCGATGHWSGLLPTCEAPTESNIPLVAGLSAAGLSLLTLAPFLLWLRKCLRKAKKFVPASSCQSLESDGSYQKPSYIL
human Vitamin D Receptor (VDR), VDR (gene 7421), sequence (P11473 whole entry, looked up): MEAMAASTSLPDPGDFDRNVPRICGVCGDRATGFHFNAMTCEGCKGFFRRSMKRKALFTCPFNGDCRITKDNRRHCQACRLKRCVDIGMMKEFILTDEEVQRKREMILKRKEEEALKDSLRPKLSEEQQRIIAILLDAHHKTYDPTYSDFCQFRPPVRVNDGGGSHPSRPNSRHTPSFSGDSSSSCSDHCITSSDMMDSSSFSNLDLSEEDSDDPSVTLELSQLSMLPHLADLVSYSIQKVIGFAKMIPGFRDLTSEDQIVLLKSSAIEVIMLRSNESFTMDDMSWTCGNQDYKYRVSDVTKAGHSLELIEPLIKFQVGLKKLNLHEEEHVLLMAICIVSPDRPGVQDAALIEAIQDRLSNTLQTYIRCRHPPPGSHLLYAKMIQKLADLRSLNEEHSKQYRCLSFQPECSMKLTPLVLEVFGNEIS
human Retinoid X Receptor beta (RXRb), RXRB (gene 6257), sequence (P28702 whole entry, looked up, the tested form may be a part): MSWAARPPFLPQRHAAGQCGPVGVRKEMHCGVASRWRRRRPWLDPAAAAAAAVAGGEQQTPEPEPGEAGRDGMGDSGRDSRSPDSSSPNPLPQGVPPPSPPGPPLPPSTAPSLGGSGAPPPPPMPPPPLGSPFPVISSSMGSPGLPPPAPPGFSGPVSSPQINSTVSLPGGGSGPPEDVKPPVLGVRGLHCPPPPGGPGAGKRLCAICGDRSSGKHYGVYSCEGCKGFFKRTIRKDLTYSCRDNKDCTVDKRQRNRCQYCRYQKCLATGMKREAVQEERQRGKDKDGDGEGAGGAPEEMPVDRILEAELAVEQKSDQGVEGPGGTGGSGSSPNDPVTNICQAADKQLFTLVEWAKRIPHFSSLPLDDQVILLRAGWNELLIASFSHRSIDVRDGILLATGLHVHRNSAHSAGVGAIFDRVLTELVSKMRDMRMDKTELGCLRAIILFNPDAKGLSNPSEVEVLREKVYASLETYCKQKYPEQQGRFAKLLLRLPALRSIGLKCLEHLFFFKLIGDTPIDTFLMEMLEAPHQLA
human RAR-related Orphan Receptor gamma (RORg), RORC (gene 6097), sequence (P51449 whole entry, looked up, the tested form may be a part): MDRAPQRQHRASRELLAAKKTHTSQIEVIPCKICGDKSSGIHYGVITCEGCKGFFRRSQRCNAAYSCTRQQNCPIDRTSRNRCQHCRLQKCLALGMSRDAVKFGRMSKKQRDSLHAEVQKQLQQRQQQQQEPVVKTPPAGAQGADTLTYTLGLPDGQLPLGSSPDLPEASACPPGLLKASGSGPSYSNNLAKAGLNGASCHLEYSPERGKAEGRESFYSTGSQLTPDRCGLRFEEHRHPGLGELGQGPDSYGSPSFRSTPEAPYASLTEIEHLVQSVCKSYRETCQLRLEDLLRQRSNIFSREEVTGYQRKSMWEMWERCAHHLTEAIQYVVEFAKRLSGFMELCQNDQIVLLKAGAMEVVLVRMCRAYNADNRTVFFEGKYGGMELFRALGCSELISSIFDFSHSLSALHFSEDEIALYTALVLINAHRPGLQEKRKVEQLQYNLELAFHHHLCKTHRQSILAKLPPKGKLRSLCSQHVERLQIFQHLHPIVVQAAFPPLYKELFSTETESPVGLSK
Nuclear receptor subfamily 1 group I member 2 (Homo sapiens), sequence (O75469 whole entry, looked up, the tested form may be a part): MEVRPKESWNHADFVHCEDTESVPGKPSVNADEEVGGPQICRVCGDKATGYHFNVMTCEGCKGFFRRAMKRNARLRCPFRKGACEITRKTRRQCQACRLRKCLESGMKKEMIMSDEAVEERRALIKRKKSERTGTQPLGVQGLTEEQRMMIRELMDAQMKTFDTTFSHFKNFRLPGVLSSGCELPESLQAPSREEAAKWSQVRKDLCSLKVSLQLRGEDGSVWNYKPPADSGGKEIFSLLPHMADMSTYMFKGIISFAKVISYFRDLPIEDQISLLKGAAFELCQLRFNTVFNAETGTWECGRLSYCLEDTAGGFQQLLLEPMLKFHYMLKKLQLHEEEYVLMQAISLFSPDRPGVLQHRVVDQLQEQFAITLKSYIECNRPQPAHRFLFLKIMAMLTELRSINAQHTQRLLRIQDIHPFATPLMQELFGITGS
human Thyroid Receptor alpha (THRa1), THRA (gene 7067), sequence (P10827 whole entry, looked up, the tested form may be a part): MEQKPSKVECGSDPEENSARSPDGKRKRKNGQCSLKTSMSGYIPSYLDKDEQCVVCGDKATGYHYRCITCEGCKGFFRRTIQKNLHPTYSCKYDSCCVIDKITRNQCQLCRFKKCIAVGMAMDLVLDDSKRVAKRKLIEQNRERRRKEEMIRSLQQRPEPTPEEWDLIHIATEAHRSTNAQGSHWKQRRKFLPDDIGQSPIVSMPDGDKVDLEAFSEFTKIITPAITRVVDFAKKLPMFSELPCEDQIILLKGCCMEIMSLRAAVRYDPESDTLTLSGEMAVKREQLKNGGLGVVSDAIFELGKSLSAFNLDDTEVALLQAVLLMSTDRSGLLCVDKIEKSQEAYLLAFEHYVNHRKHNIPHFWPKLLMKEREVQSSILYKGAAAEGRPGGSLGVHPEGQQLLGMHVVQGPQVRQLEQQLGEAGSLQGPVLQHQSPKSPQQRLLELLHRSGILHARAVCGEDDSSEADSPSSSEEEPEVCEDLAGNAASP
Retinoic acid receptor RXR-alpha (Homo sapiens), sequence (P19793 whole entry, looked up, the tested form may be a part): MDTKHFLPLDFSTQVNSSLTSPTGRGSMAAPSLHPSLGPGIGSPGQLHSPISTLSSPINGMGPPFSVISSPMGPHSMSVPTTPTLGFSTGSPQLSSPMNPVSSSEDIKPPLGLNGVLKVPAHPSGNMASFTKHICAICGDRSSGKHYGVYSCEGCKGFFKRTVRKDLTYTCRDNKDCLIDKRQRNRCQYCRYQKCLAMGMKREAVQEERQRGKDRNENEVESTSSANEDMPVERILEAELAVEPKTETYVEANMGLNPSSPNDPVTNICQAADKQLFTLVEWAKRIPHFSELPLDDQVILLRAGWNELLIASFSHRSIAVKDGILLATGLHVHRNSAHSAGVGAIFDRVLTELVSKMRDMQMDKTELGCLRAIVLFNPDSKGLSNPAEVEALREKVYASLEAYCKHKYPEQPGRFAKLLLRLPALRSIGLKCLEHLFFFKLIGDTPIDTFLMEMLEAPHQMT

As to `CC1(C)Cc2cccc(O)c2O1`, the result in assay [1], in assay [2], in assay [3], in assay [4], in assay [5] and in assay [6] was inactive. Further, the result in [7], in assay [8], in [9], in assay [10], in assay [11] and in [12] was inactive.
In the case of `Cc1ccccc1N`, the result in assay [1], in [13], in assay [14], in assay [6], in assay [7] and in [8] was inactive. Further, the result in [9], in assay [10], in assay [15] and in [12] was inactive.
On to `CC(C)(c1ccc(OCC2CO2)cc1)c1ccc(OCC2CO2)cc1` (stereo not given), for which the result in [16], in assay [2], in assay [13] and in assay [5] was inactive.
One may read the AC50 as the concentration giving half of the maximal activity seen. Consider `c1ccc(N=NNc2ccccc2)cc1`, for which the AC50 in assay [16] is 65.7 µM (active); in assay [2], 33.6 µM (active); in [14], 134 µM (active). Moreover, the outcome in assay [3] and in [17] was inactive.
With `COc1cc2c(cc1OC)[C@@]13CCN4CC5=CCO[C@H]6CC(=O)N2[C@H]1[C@H]6[C@H]5C[C@H]43`, the compound was classed as inactive in assay [16], in assay [2], in assay [13], in assay [14] and in assay [17].
As for `CC(C)CCCCCCOC(=O)c1ccccc1C(=O)OCCCCCCC(C)C`, the result in assay [1], in assay [18], in assay [6], in [7], in assay [8] and in [9] was inactive. Further, the outcome in assay [10], in assay [15], in assay [11], in assay [17] and in [12] was inactive. Further, the AC50 in assay [2] is 1.84 µM (active).
On to `CCOP(=S)(OCC)Oc1nc(Cl)c(Cl)cc1Cl`, for which the AC50 in assay [1] was 20 µM (active); in [2] it was 5.64 µM (active); in [5], 30.9 µM (active); in assay [6], 37.1 µM (active); in [8], 33.1 µM (active); in assay [9] it was 20 µM (active). The results for the AC50 in assay [10], in [15] and in [12] were 28.2 µM (active), 31.1 µM (active) and 30.2 µM (active), respectively. The compound was called inactive in assay [18], in assay [7] and in assay [17].
As to `CC(=O)c1cc(C(C)(C)C)cc2c1CCC2(C)C`, the result in assay [16] and in assay [17] was inactive. The figures for the AC50 in assay [2], in [4] and in assay [5] were 5.5 µM (active), 3.52 µM (active) and 0.446 µM (active), respectively.
In the case of `O=C(c1ccccc1)C(Cl)Cl`, the call in assay [16], in [2], in assay [3], in assay [18], in assay [13] and in assay [4] was inactive. Moreover, the compound was classed as inactive in assay [5] and in assay [14].
As for `N#CCc1ccc(Cl)cc1`, the outcome in [16], in assay [2], in [13], in assay [4], in assay [5] and in [17] was inactive.
As to `CCCCC(CC)CO[N+](=O)[O-]` (stereo not given), the AC50 in [1] was 30.8 µM (active); in assay [5], 99.5 µM (active); in [6] it was 35.8 µM (active); in assay [9], 20 µM (active); in [10] it was 35.4 µM (active); in assay [12], 34.9 µM (active). Further, the compound was classed as inactive in [2], in assay [13], in assay [7], in [8] and in [11].

Source of the values: PubChem BioAssay (EPA / NIEHS).
